Measurements: the antibiotic and cytotoxicity screens of Wong et al. (2023)
Screen size: about 39,000 compounds; about 1,500 (3.8%) were called active. Shown is part of a subset that was picked to be rich in actives.

system: HSkMC (human skeletal muscle cells); assay: cytotoxicity call (relative viability < 0.9); details: 10 µM

SMILES | cytotoxicity call
Cc1noc(C)c1S(=O)(=O)Nc1cccc2c1O[C@@H](CN(C)C(=O)Nc1ccc3c(c1)OCO3)[C@@H](C)CN([C@@H](C)CO)C2=O | inactive
CO[C@H]1/C=C\C=C(/C)C(=O)NC2=CC(=O)C=C(C2=O)[C@H](OC)[C@@H](C)C[C@H](OC)[C@H](O)[C@@H](C)/C=C(\C)[C@@H]1OC(N)=O | inactive
C[C@@H]1CN([C@@H](C)CO)C(=O)c2cccc(NC(=O)Nc3ccc(C(F)(F)F)cc3)c2O[C@H]1CN(C)Cc1ccc(Oc2ccccc2)cc1 | active
CCC(=O)Nc1ccc2c(c1)OC[C@@H](C)N(C(=O)CN1CCOCC1)C[C@H](C)[C@@H](OC)CN(C)C2=O | inactive
CCCC[C@@H](C)/C=C(C)/C=C(\C)C(=O)NC1=C[C@@](O)(/C=C/C=C/C=C/C(=O)NC2C(=O)CCC2=O)[C@@H]2O[C@@H]2C1=O | active
O=C(C[C@H]1C[C@@H]2c3cc(NS(=O)(=O)c4ccc(F)cc4)ccc3O[C@@H]2[C@H](CO)O1)NC1CCCCC1 | inactive
C[C@@H]1CN([C@@H](C)CO)C(=O)Cc2cc(NC(=O)CCCCCC(=O)Nc3ccccc3N)ccc2O[C@@H]1CN(C)Cc1ccc(-c2ccccc2)cc1 | inactive
C[C@@H]1CCCCO[C@H](CN(C)Cc2ccccc2)[C@H](C)CN([C@@H](C)CO)C(=O)c2cc(NC(=O)c3ccccc3)ccc2O1 | inactive
C[C@H]1CN([C@@H](C)CO)C(=O)Cc2cc(NC(=O)Nc3ccc(F)cc3)ccc2O[C@@H]1CN(C)C(=O)Nc1ccc(C(F)(F)F)cc1 | inactive
C[C@@H]1CN([C@H](C)CO)C(=O)c2cccc(NC(=O)c3ccc(-c4nccs4)cc3)c2O[C@H]1CN(C)S(=O)(=O)c1ccc(Cl)cc1 | inactive
C[C@@H]1CN([C@@H](C)CO)C(=O)Cc2cc(NC(=O)Cc3cn(C)c4ccccc34)ccc2O[C@@H]1CN(C)S(=O)(=O)c1cn(C)cn1 | inactive
C[C@@H]1CCCCO[C@@H](CN(C)Cc2ccc(C(F)(F)F)cc2)[C@H](C)CN([C@H](C)CO)C(=O)c2cc(NC(=O)Nc3ccccc3)ccc2O1 | active
C[C@@H]1CCCCO[C@H](CN(C)C(=O)Nc2ccc(C(F)(F)F)cc2)[C@H](C)CN([C@H](C)CO)C(=O)c2cc(NS(=O)(=O)c3ccccc3)ccc2O1 | inactive
C[C@@H]1CN([C@@H](C)CO)C(=O)c2cc(NC(=O)Nc3ccc(C(F)(F)F)cc3)ccc2O[C@@H](C)CCCCO[C@H]1CN(C)Cc1ccc(C(F)(F)F)cc1 | inactive
NC(=O)NC(=O)C[n+]1ccc(/C=N/O)cc1 | inactive
COc1ccc(S(=O)(=O)N(C)C[C@H]2Oc3ccc(NC(=O)Nc4cccc5ccccc45)cc3C(=O)N([C@@H](C)CO)C[C@@H]2C)cc1 | inactive
COc1ccc2c3c(n(c2c1)C)[C@@H](CO)N(C[C@]13CN(C1)S(=O)(=O)c1cn(cn1)C)C(=O)Nc1ccc(cc1)F | inactive
CO[C@@H](CN(C)S(=O)(=O)c1cccc(Cl)c1)[C@@H](C)CN([C@@H](C)CO)S(=O)(=O)c1ccc(Cl)cc1 | inactive
Cc1ccc(S(=O)(=O)Nc2ccc3c(c2)C(=O)N([C@@H](C)CO)C[C@H](C)[C@@H](CN(C)Cc2ccc(-c4ccccc4)cc2)O3)cc1 | inactive

SMILES | cytotoxicity call
C[C@@H]1CN([C@H](C)CO)C(=O)c2cc(NC(=O)Nc3ccc(C(F)(F)F)cc3)ccc2O[C@@H]1CN(C)Cc1ccc(C(=O)Nc2ccccc2N)cc1 | inactive
CC(C)(N)c1cn(C2CCN(C(=O)C3CCC(C(C)(C)C)CC3)CC2)nn1 (stereo unspecified) | inactive
C[C@@H]1CN([C@H](C)CO)C(=O)Cc2cc(NC(=O)Cc3cn(C)c4ccccc34)ccc2O[C@@H]1CN(C)Cc1ccc(C(=O)Nc2ccccc2N)cc1 | inactive
CN(C)C(=O)c1ccc(-c2cccc(-c3nc(C(=O)NCc4ccccc4)cc4c3[C@H](CCO)N([S@@](=O)C(C)(C)C)C4)c2)cc1 | inactive
C[C@H]1CCCCO[C@@H](CN(C)Cc2ccc(C(F)(F)F)cc2)[C@@H](C)CN([C@@H](C)CO)C(=O)c2cc(NC(=O)Nc3ccccc3)ccc2O1 | active
COC[C@H](NC(=O)c1cnc(C)s1)C(=O)N[C@@H](COC)C(=O)N[C@@H](Cc1ccccc1)C(=O)[C@@]1(C)CO1 | active
C[C@@H]1CN([C@H](C)CO)C(=O)c2c(c3ccccc3n2C)-c2ccccc2CO[C@H]1CN(C)Cc1ccc(C(F)(F)F)cc1 | active
C[C@@H]1CC[C@@]2(OC1)O[C@H]1C[C@H]3[C@H]4C[C@@H](O)[C@H]5C[C@@H](O[C@@H]6O[C@H](CO)[C@H](O[C@@H]7O[C@H](CO)[C@@H](O)[C@H](O[C@@H]8OC[C@@H](O)[C@H](O)[C@H]8O)[C@H]7O[C@@H]7O[C@H](CO)[C@@H](O)[C@H](O)[C@H]7O)[C@H](O)[C@H]6O)CC[C@]5(C)[C@@H]4CC[C@]3(C)[C@H]1[C@@H]2C | active
COC1=C2C[C@@H](C)C[C@H](OC)[C@H](O)[C@@H](C)/C=C(\C)[C@H](OC(N)=O)[C@@H](OC)/C=C/C=C(\C)C(=O)NC(=CC1=O)C2=O | active
CCCC#Cc1cnc2c(c1)C(=O)N([C@@H](C)CO)C[C@@H](C)[C@H](CN(C)S(=O)(=O)c1cccc(OC)c1)O2 | inactive
COC1=C(OC)C(=O)C(CC=C(C)CCC=C(C)CCC=C(C)CCC=C(C)CCC=C(C)CCC=C(C)CCC=C(C)CCC=C(C)CCC=C(C)CCC=C(C)C)=C(C)C1=O | inactive
Cc1noc(C)c1S(=O)(=O)Nc1ccc2c(c1)CC(=O)N([C@H](C)CO)C[C@@H](C)[C@H](CN(C)S(=O)(=O)c1cccs1)O2 | inactive
C[C@H](CO)N1C[C@H](C)[C@H](CN(C)Cc2ccc(Oc3ccccc3)cc2)Oc2ccc(NC(=O)C3CCCCC3)cc2C1=O | inactive
CN(C)CCN1C[C@H]2OCCN(Cc3cnn(C)c3)[C@H]2C1 | inactive
CN(C)C(=O)C[C@H]1C=C[C@@H](NC(=O)C2CCOCC2)[C@H](CO)O1 | inactive
CC1CCC2(C)C(C=O)=CCCC2C1(C)CC1OC(O)C(=O)C12CO2 (stereo unspecified) | inactive
C[C@@H]1CN([C@H](C)CO)C(=O)c2cccc(NC(=O)Nc3ccccc3)c2O[C@@H]1CN(C)Cc1ccc(Oc2ccccc2)cc1 | inactive
COc1ccc(NC(=O)Nc2ccc3c(c2)C(=O)N([C@H](C)CO)C[C@H](C)[C@H](CN(C)Cc2ccc(C(F)(F)F)cc2)O3)cc1 | inactive
C[C@H]1[C@H](C)CC[C@]2(C(=O)O[C@@H]3O[C@H](CO[C@@H]4O[C@H](CO)[C@@H](O[C@@H]5O[C@@H](C)[C@H](O)[C@@H](O)[C@H]5O)[C@H](O)[C@H]4O)[C@@H](O)[C@H](O)[C@H]3O)CC[C@]3(C)C(=CC[C@@H]4[C@@]5(C)C[C@@H](O)[C@H](O)[C@@](C)(CO)[C@@H]5[C@H](O)C[C@]43C)[C@H]12 | inactive

SMILES | cytotoxicity call
C#CCN([C@H](/C=C/C1CC1)[C@@H](O)Cc1ccccc1)[C@@H](Cc1ccc(-n2cc(CCC(=O)NO)nn2)cc1)C(=O)OC | inactive
C[C@@H]1CN([C@@H](C)CO)C(=O)Cc2cc(NS(=O)(=O)c3ccc(F)cc3)ccc2O[C@H]1CN(C)Cc1ccc(Cl)c(Cl)c1 | inactive
C=CCOC(=O)[C@@H]1[C@H]2C(=O)O[C@H](c3ccccc3)[C@H](c3ccccc3)N2[C@H](c2ccc(OCCOC(=O)[C@H]3C[C@H]4C(=O)N5CCC[C@H]5C(=O)N4[C@H]3c3ccc(O)cc3)cc2)[C@@]12C(=O)Nc1ccc(I)cc12 | inactive
C=C(CO)C(=O)O[C@@H]1[C@H]2C(=C)C(=O)O[C@@H]2[C@H]2O[C@]2(C)CC/C=C(/C(=O)OC)[C@H]1OC(C)=O | active
C[C@H](CO)N1C[C@H](C)[C@H](CN(C)S(=O)(=O)c2cccs2)Oc2c(NS(=O)(=O)c3ccccc3)cccc2C1=O | inactive
C[C@H](CO)N1C[C@H](C)[C@@H](CN(C)Cc2ccc(-c3ccccc3)cc2)Oc2ccc(NS(=O)(=O)c3ccccc3)cc2CC1=O | inactive
O=C1CCNc2cc3ccccc3cc21 | active
C1CCC(C(CC2CCCCN2)C2CCCCC2)CC1.O=C(O)C=CC(=O)O (stereo unspecified) | active
C[C@H](CO)N1C[C@H](C)[C@@H](CN(C)C(=O)Nc2ccc3c(c2)OCO3)Oc2ccc(NC(=O)Cn3cnnn3)cc2CC1=O | inactive
C[C@@H]1CN([C@@H](C)CO)C(=O)c2cccc(NS(C)(=O)=O)c2O[C@H]1CN(C)C(=O)Nc1ccc(C(F)(F)F)cc1 | inactive
O=c1cc(-c2ccccc2)[nH]c(=O)[nH]1 | inactive
Cc1ccc(S(=O)(=O)Nc2ccc3c(c2)CC(=O)N([C@@H](C)CO)C[C@@H](C)[C@H](CN(C)Cc2ccc(C(F)(F)F)cc2)O3)cc1 | inactive
CNC[C@@H]1Oc2ccc(NC(=O)Cn3cnnn3)cc2CC(=O)N([C@H](C)CO)C[C@H]1C | inactive
C[C@H]1CN([C@@H](C)CO)C(=O)c2cc(NC(=O)Cc3ccccc3)ccc2O[C@@H]1CN(C)C(=O)Nc1cccc2ccccc12 | inactive
CCN(CC)C(=O)[C@@H]1C[C@@H](N)CN1S(=O)(=O)N1CCCCCC1 | inactive
C[C@@H]1CN([C@H](C)CO)C(=O)c2cc(NS(=O)(=O)c3ccc(F)cc3)ccc2O[C@@H](C)CCCCO[C@H]1CN(C)Cc1ccc(C(F)(F)F)cc1 | inactive
COc1ccc(S(=O)(=O)N(C)C[C@@H]2OCCCC[C@H](C)Oc3ccc(NS(=O)(=O)c4ccc(Cl)cc4)cc3C(=O)N([C@H](C)CO)C[C@H]2C)cc1 | inactive
Cc1ccc(S(=O)(=O)Nc2ccc3c(c2)C(=O)N([C@H](C)CO)C[C@H](C)[C@H](CN(C)Cc2ccc(Cl)c(Cl)c2)OCCCC[C@H](C)O3)cc1 | inactive
